# Assay results from the supplement of paper PMC6555819.
# Legend:
# Experiment in all cases: PBM binding z-score (relative to random genomic background probes); higher = stronger binding; sequences stand for … in GC…GCGATTGACAGCGTAGAATGAAGG
# [1] = test system: RARb homodimer (NR concentration 270 nM)
# In short: (§1)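 Ligand-free nuclear receptor dimers were applied to custom Agilent 4×180K protein-binding microarrays whose double-stranded probes carried direct-repeat seeds, single-nucleotide variants, half-site ablations and random human genomic background sequences in 34-nt variable regions. Incubation lasted 1 h. Binding z-scores were computed against the random background probes from regression-normalized fluorescence.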
# [2] = test system: RARg:RXRa (NR concentration 270 nM, RXRa partner concentration 90 nM)
# In short: as §1
# [3] = test system: RARg homodimer (NR concentration 270 nM)
# In short: as §1
# [4] = test system: RXRa DBDmut IVT, anti-RXR (DBD mutation: RXRa K156A/R161A, NR concentration 90 nM)
# In short: as §1
# [5] = test system: RXRa homodimer (NR concentration 180 nM)
# In short: as §1
# [6] = test system: THRa:RXRa (NR concentration 90 nM, RXRa partner concentration 90 nM)
# In short: as §1
# [7] = test system: THRa homodimer (NR concentration 90 nM)
# In short: as §1
# [8] = test system: VDR:RXRa (NR concentration 270 nM, RXRa partner concentration 90 nM)
# In short: as §1
# [9] = test system: VDR homodimer (NR concentration 270 nM)
# In short: as §1
Sequence,PBM binding z-score [1],PBM binding z-score [2],PBM binding z-score [3],PBM binding z-score [4],PBM binding z-score [5],PBM binding z-score [6],PBM binding z-score [7],PBM binding z-score [8],PBM binding z-score [9]
GCTAGTTGGTCAGTAAAAGTTCACACACCGGTCG,3.69,3.04,2.42,1.07,1.82,1.46,0.436,2.55,2.91
CGTCCAAGGTCATAGGAGCTCAGTGAAGACAGAT,3.58,5.66,5.78,3.96,5.68,4.03,2.37,4.11,2.47
GCTGCTAGGTCAGGTTGGTCAGCTCACGGGTACG,2.66,2.78,3.52,0.658,1.28,1.84,0.901,0.52,0.536
TCATATAGCTAAATGCTAGGTGAAAGTCCGATCT,0.184,0.0741,0.129,0.952,0.435,0.577,-0.00445,0.429,-0.29
AATACAGCGTCATCGTAGGCCAGAGTACGCACAG,-0.094,-0.121,0.174,-0.495,-0.0638,0.55,-0.659,-0.373,-0.00282
TCAGACAGGTGAAGGTAACTCAAGTACGCAGTCG,0.996,0.573,0.747,1.54,1.13,1.68,0.516,1.12,0.389
ATATGTAGGTTATCGGGTCATGCAGTTTGCGCAT,3.1,3.43,2.66,0.921,3.76,3.54,3.02,4.98,3
CCTTACGGATCACGAGGTTATAGCACGACGAGCG,1.15,0.741,0.714,0.575,1.62,1.52,1.08,1.05,1.06
TAGCCTAGGTCATTGGCCCAGTATAGTACGCATC,2.57,3.61,4.14,1.51,2.56,2.76,0.907,2.09,0.973
TGAATGAGGTTATAAAATCAGGGAACGTTGCAAA,0.0245,1.01,0.843,0.43,1.44,1.56,-0.0954,0.918,0.227
GCGAGTTGGTCAGTAAAAGGTCACACACCGGTCG,5.05,5.52,4.95,1.34,5.54,3.47,1.74,4.33,2.27
AGGCAAAGTTCACTAGGTAACGTAAGATTCAGCT,3.64,4.78,5.51,4.22,3.75,2.15,0.37,3.88,4.15
CAAACTTGGTCAAGAGGTCAAAGTCCGCTTCCCG,4.85,5.94,4.95,2.03,6.1,3.78,1.66,5.4,3.57
AATACAGGGGCATCGTAGGCCAGAGTACGCACAG,1.13,0.978,1.23,0.834,0.784,2.47,-0.358,0.784,1.15
CCTTATGGGTCAAGGTTATAGCACGGGTGGTACG,2.91,4.01,4.26,0.11,3.78,2.22,0.64,2.45,1
CGGCAAAGTTCAACTAAGGTAACGTAAAGCACGC,4,5.78,6.69,4.36,5.14,5.16,1.33,4.67,3.51
TAGCCTAGGTCATTGGGGCAGTATAGTACGCATC,3.31,3.93,4.23,1.67,2.99,2.96,1.28,3.19,1.8
GCAGACAGGTGAAACGCAGGTAAATCAGGGTGGC,0.00843,0.816,-0.0582,-0.477,0.544,1.23,-0.537,-0.374,-0.336
CCTACTCGGCCACGAAAGGTCATTGATTCAGTGA,4.79,4.8,4.78,0.99,5.02,3.53,1.03,4.1,2.62
AATCAAAGTTCATCTAGGTAACGTAAGATATGCT,3.95,5.18,5.7,4.69,4.44,3.23,0.0393,5.13,4.45
ATCTCTAGGTAAAGATAGTTCAGTGAATGCAAAT,0.887,0.422,0.748,-0.0413,0.163,0.71,0.0896,0.815,0.419
CCTCGGAGGACAACAGGAGGTCTGAGCTGCCAGA,0.507,0.123,0.881,-0.213,-0.493,0.56,-0.246,-0.681,-0.289
GATACAGGTTCAAGGCCAGAGTACGCGTATTGAT,1.44,1.82,1.3,3.5,2.13,1.55,0.144,3.41,3.82
CCTGCTAGGTCAATGGGCAGCTAAAGCAGCTCGC,2.4,3.12,4.03,0.674,1.35,1.99,0.0215,0.356,-0.152
CAAACTAGGTCAAGTTCAAAGTCGGTTTGTGCCA,4.52,5.17,5.92,3.84,4.23,3.52,2.16,4.94,6.29
CCGACTGGGACAAGGTTACCATAACGCACAGCCA,0.97,0.731,0.756,-0.018,1.19,1.61,1.08,0.2,-0.0253
